Our source for the growth inhibition, inhibition and outcome values is PubChem BioAssay.

The inhibition is the drop in the measured response relative to a control, in per cent.

The nature of experiment [1]: antimalarial activity against Dd2 strain (AID 2302;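 active = growth inhibition above 50% at the single 2 µM test dose, taken to imply half-maximal potency below 2 µM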;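 note: 0% = DMSO untreated growth and 100% = chloroquine plus artemisinin killed control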). Conditions: P. falciparum Dd2 in RBCs, LDH growth readout, 72 h; at 2 µM; hits give high values.
Experiment [2] can be described thus: HepG2 cytotoxicity, primary screen, cytotoxicity control for P. falciparum antimalarial project, cell-based, ATP luminescence (AID 2303;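 active = inhibition above 50%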;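 note: 0% = DMSO wells and 100% = digitonin-killed cells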). Conditions: HepG2 viability, 24-48 h, at 10 µM, hits give high values.
The target of experiment [3] is L-lactate dehydrogenase (Plasmodium falciparum (isolate CDC / Honduras)) (UniProt Q27743). The experiment in a line: PfLDH activity inhibition – cell lysate, 3D7 strain, counter-screen for P. falciparum growth inhibition project (AID 2304).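 Note: 0% = vehicle and 100% = reference inhibitor.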 Conditions: P. falciparum 3D7 crude extract, LDH APAD/NBT absorbance; at 2 µM; hits give high values.
The nature of experiment [4]: inhibition of 3D7 malaria parasite growth – strain 3D7 (AID 2306).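 Note: 0% = DMSO wells and 100% = chloroquine plus artemisinin control wells.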 The settings on record: P. falciparum 3D7 erythrocytic growth, LDH absorbance, 72 h; at 2 µM; hits give high values.
For experiment [5], the target named is Calcium-dependent protein kinase 1 (Plasmodium falciparum (isolate 3D7)) (UniProt P62344). The experiment in a line: PfCDPK1 kinase inhibitors, biochemical, TCAMS library (AID 1159585; cut-off not given, nearly all actives have IC50 up to about 0.98 µM;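 note: inhibitors leave more ATP so luminescence rises with inhibition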). Conditions: recombinant PfCDPK1, Kinase-Glo ATP depletion luminescence. For orientation: Kinase-Glo reads ATP consumption through a luciferase reaction.
The target in experiment [6] is Plasmodium falciparum protein kinase 6 (PK6, PF3D7_1337100) (UniProt Q8IDW1). The experiment in a line: PfPK6 kinase inhibitors, biochemical, TCAMS library (AID 1159586). Conditions: recombinant PfPK6, Kinase-Glo ATP depletion luminescence.
For experiment [7], the target named is Protein kinase 7 (PK7), Plasmodium falciparum 3D7 (PF3D7_0213400) (UniProt Q7YTF7). The experiment is described as follows: inhibition of Plasmodium PK7 catalytic activity – biochemical, TCAMS antimalarial set, Kinase-Glo luminescence (AID 1159587). The settings on record: recombinant PfPK7, Kinase-Glo ATP depletion luminescence.
Experiment [8] has as its target Calcium-dependent protein kinase 4 (Plasmodium falciparum (isolate 3D7)) (UniProt Q8IBS5). The experiment is described as follows: PfCDPK4 kinase inhibitors, biochemical, TCAMS library (AID 1159588; cut-off not given, nearly all actives have IC50 up to about 0.91 µM). Conditions: recombinant PfCDPK4, Kinase-Glo ATP depletion luminescence.

Unmarked numbers belong to inactive results. For part of these data: Entries with a potency or affinity are not part of this list. Active and inactive are the calls of the source. Unless noted, the rule behind the calls is not given here.

Calcium-dependent protein kinase 4 (Plasmodium falciparum (isolate 3D7)), sequence (Q8IBS5 whole entry, looked up): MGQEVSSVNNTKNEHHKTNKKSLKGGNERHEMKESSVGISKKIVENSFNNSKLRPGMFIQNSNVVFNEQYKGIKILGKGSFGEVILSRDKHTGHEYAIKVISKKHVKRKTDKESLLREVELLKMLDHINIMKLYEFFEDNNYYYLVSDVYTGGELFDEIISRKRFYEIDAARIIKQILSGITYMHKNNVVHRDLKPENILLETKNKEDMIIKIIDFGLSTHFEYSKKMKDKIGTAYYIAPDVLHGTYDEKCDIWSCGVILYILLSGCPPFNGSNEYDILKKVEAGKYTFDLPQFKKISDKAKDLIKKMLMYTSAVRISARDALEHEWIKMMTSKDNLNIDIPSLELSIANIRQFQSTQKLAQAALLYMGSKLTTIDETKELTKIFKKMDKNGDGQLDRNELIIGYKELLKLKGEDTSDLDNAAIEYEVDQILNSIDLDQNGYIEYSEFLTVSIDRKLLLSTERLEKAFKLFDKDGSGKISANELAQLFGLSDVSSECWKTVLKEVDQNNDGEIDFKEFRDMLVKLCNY
Calcium-dependent protein kinase 1 (Plasmodium falciparum (isolate 3D7)), sequence (P62344 whole entry, looked up): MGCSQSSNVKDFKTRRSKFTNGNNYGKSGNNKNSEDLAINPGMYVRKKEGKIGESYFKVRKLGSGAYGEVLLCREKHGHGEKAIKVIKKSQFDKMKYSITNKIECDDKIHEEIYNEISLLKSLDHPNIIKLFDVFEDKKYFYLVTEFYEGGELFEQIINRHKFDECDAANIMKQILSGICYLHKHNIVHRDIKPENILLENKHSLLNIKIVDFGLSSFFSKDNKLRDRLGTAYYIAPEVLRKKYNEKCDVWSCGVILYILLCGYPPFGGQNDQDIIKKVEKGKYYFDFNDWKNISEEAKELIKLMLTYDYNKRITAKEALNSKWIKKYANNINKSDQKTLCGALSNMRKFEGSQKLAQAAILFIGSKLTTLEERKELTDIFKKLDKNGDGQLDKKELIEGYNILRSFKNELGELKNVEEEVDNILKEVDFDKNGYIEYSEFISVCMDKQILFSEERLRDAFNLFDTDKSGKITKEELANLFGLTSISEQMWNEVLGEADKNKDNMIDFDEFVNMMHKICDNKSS
Protein kinase 7 (PK7), Plasmodium falciparum 3D7 (PF3D7_0213400), sequence (Q7YTF7 1-343): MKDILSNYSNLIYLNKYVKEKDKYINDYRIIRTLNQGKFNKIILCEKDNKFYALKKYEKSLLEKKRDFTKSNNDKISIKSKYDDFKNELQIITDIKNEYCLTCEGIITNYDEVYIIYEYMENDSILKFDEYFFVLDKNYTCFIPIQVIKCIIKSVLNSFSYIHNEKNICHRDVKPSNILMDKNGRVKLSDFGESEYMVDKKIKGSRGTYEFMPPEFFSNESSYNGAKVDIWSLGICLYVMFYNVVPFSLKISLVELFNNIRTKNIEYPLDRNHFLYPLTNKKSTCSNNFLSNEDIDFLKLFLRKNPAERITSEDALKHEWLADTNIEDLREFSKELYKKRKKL
Plasmodium falciparum protein kinase 6 (PK6, PF3D7_1337100), sequence (Q8IDW1 1-305): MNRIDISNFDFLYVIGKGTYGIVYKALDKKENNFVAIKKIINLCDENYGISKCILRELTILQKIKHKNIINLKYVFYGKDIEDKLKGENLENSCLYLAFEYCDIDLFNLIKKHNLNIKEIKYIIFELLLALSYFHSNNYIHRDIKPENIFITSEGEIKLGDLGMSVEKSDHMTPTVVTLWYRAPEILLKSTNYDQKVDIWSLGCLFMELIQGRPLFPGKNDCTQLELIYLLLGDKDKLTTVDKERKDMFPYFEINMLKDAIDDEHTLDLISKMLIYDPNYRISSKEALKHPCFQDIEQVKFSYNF
L-lactate dehydrogenase (Plasmodium falciparum (isolate CDC / Honduras)), sequence (Q27743 whole entry, looked up): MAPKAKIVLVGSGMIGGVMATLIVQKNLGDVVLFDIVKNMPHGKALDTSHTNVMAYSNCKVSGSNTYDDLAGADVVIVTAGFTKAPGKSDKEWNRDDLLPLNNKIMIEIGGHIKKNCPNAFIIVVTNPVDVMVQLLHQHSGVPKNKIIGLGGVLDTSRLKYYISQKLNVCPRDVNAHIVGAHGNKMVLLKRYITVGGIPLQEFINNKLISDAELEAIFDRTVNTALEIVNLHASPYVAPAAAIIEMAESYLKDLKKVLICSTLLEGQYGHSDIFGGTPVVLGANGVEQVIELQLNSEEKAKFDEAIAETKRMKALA

For the molecule `CN1CCN(CC(=O)Nc2ccc(-c3ccc(-c4nc5ccc(C(F)(F)F)cc5[nH]4)s3)cc2)CC1`, the growth inhibition was 73% (active) in experiment [1] and 102% (active) in experiment [4]. The inhibition was 84% (active) in experiment [2] and 5% in experiment [3]. For the same molecule, the result in experiment [5], in experiment [6], in experiment [7] and in experiment [8] was inactive.
As for `COc1ccc2c(NN=C(C)c3ccccn3)cc(C)nc2c1`, the growth inhibition is 51% (active) in experiment [1] and 102% (active) in experiment [4]. In addition, the inhibition in experiment [2] is 33%; in experiment [3], -5%. For the same molecule, the result in experiment [5], in experiment [6], in experiment [7] and in experiment [8] was inactive.
`O=C(C(=O)c1ccc(Nc2ccnc3cc(-c4ccccn4)ccc23)cc1)c1ccccc1`: the growth inhibition in experiment [1] is 34%; in experiment [4], 93% (active). Also, the inhibition in experiment [2] is 22%; in experiment [3] it was -4%. In addition, the outcome in experiment [5], in experiment [6], in experiment [7] and in experiment [8] was inactive.
For `CCC(C)CN1CCN(c2ccc(NC(=O)c3cccs3)cc2)C(C)C1` (centres undefined), the growth inhibition in experiment [1] and in experiment [4] was 95% (active) each time. The inhibition is -4% in experiment [2] and -2% in experiment [3]. Besides, the outcome in experiment [5], in experiment [6], in experiment [7] and in experiment [8] was inactive.
On to `CC(C)CN(C)Cc1ccc(-c2ccc(-c3nc4ccccc4[nH]3)s2)cc1`, for which the growth inhibition in experiment [1] was 76% (active); in experiment [4], 97% (active). Moreover, the inhibition was 8% in experiment [2] and 2% in experiment [3]. In addition, the outcome in experiment [5], in experiment [6], in experiment [7] and in experiment [8] was inactive.
On to `CC(C)C1=C[C@H]2C[C@]3(C4OCCO4)[C@@H]4CC[C@@H](C)[C@H]4C[C@@]2(C(=O)OCC2COCO2)[C@]13C(=O)OC(c1ccccc1)c1ccccc1` (some centres undefined), for which the growth inhibition in experiment [1] was 96% (active); in experiment [4] it was 92% (active). The inhibition is 2% in experiment [2] and 4% in experiment [3]. Besides, the outcome in experiment [5], in experiment [6], in experiment [7] and in experiment [8] was inactive.
Consider `COCCNc1nc(N2CCC(CNC(=O)c3ccc(-c4ccc(C(=O)N(C)C)cc4C)cc3)CC2)nc2cc(OC)c(OC)cc12`, for which the figures for the growth inhibition in experiment [1] and in experiment [4] were 97% (active) and 98% (active), respectively. Further, the results for the inhibition in experiment [2] and in experiment [3] were 12% and 3%, respectively. The result in experiment [5], in experiment [6], in experiment [7] and in experiment [8] was inactive.
Take `Fc1cccc(COc2ccc(Nc3ncnc4sc(C#C[C@H]5CCCN5)cc34)cc2F)c1`: the growth inhibition in experiment [1] is 17%; in experiment [4] it was 98% (active). Further, the inhibition in experiment [2] was 13%; in experiment [3], 5%. In addition, the outcome in experiment [5], in experiment [6], in experiment [7] and in experiment [8] was inactive.
As for `CC(=O)Nc1cccc(C(=O)Nc2cccc(-c3csc(-c4nc5ccccc5[nH]4)c3)c2)c1`, the values for the growth inhibition in experiment [1] and in experiment [4] were 97% (active) and 96% (active), respectively. In addition, the inhibition in experiment [2] is 39%; in experiment [3], 1%. For the same molecule, the outcome in experiment [5], in experiment [6], in experiment [7] and in experiment [8] was inactive.
For the molecule `CC(C)C(=O)NC(c1cccs1)c1cc(Cl)c2cccnc2c1O` (centres undefined), the growth inhibition in experiment [1] and in experiment [4] was 91% (active) each time. The inhibition in experiment [2] was 23%; in experiment [3], -2%. The result in experiment [5], in experiment [6], in experiment [7] and in experiment [8] was inactive.
As for `CCN(CC)CCNC(=O)c1ccc(NC(=O)c2cn(-c3ccccc3)nc2-c2cccs2)cc1`, the growth inhibition in experiment [1] is 94% (active); in experiment [4] it was 103% (active). Besides, the values for the inhibition in experiment [2] and in experiment [3] were 30% and -1%, respectively. Also, the result in experiment [5], in experiment [6], in experiment [7] and in experiment [8] was inactive.
In the case of `COc1cc2nc(N3CCN(C(=O)c4cccc(I)c4)CC3)nc(N)c2cc1OC`, the growth inhibition was 26% in experiment [1] and 88% (active) in experiment [4]. The results for the inhibition in experiment [2] and in experiment [3] were 11% and 2%, respectively. Besides, the outcome in experiment [5], in experiment [6], in experiment [7] and in experiment [8] was inactive.
As to `Nc1nc2c(ncn2OC[C@H]2COP(=O)(O)CO2)c(=O)[nH]1`, the growth inhibition was 32% in experiment [1] and 92% (active) in experiment [4]. The inhibition in experiment [2] was 1%; in experiment [3] it was -2%. Also, the outcome in experiment [5], in experiment [6], in experiment [7] and in experiment [8] was inactive.
As to `CCCC/C=C(\Cl)c1ccc(O)c2c1C[C@H]1C[C@H]3[C@H](N(C)C)C(=O)C(C(N)=O)=C(O)[C@@]3(O)C(=O)C1=C2O`, the figures for the growth inhibition in experiment [1] and in experiment [4] were 98% (active) and 90% (active), respectively. Moreover, the inhibition is 16% in experiment [2] and -4% in experiment [3]. Also, the result in experiment [5], in experiment [6], in experiment [7] and in experiment [8] was inactive.
Regarding `O=C(N[C@@H](CC1CCCCC1)C(=O)NC1CC1)c1ccc(O)c(-c2cccc(C(F)(F)F)c2)c1`, the growth inhibition was 47% in experiment [1] and 99% (active) in experiment [4]. The inhibition is -5% in experiment [2] and -4% in experiment [3]. Moreover, the outcome in experiment [5], in experiment [6], in experiment [7] and in experiment [8] was inactive.
In the case of `CN(C)Cc1ccc(-c2cccc(NC(=O)c3cccc(Cl)c3)c2)cc1`, the figures for the growth inhibition in experiment [1] and in experiment [4] were 12% and 96% (active), respectively. The inhibition in experiment [2] is 18%; in experiment [3], -6%. Moreover, the result in experiment [5], in experiment [6], in experiment [7] and in experiment [8] was inactive.
In the case of `O=C(/C=C/c1ccccc1Cl)Nc1ccc(Br)c(OCCN2CCN(CCN3CCCC3)CC2)c1`, the growth inhibition in experiment [1] is 89% (active); in experiment [4], 99% (active). Moreover, the values for the inhibition in experiment [2] and in experiment [3] were 26% and -7%, respectively. The result in experiment [5], in experiment [6], in experiment [7] and in experiment [8] was inactive.
As to `COc1ccc(NC(=O)c2ccc(Br)c(C)c2)cc1N1CCN(CCCCc2ccccc2)CC1`, the growth inhibition is 17% in experiment [1] and 88% (active) in experiment [4]. The inhibition is 29% in experiment [2] and -1% in experiment [3]. The result in experiment [5], in experiment [6], in experiment [7] and in experiment [8] was inactive.
